# Inconclusive results are not listed. A call without a number means that no potency is given here. The source made the active and inactive calls. The call rests on the fitted dose curve; in most records, active means well fitted inhibition curve with a large enough effect; inconclusive means small, poorly fitted or top-dose-only effect; inactive means flat fitted curve, though single readings scatter. Where a SMILES comes first, the peptide text is derived from it. Bridges are numbered along the chain shown (N, C = ends). [ ]: non-standard residue; d: D form. The star is where a group is joined. X1 = CCC(C)C(N)C1=NC(C(=O)*)CS1; dOrn = NCCC[C@@H](N)C(=O)O
# Target: Glutathione peroxidase 1 (Homo sapiens) (UniProt P07203)
# Assay: Primary qHTS Assay for Inhibitors of Recombinant Selenoprotein Glutathione Peroxidase 1 (GPX1) (AID 1845191); further: nearly all actives have a fitted effect of over 65% in size
# Settings: recombinant GPX1, GR-coupled NADPH fluorescence, 15 min; series mostly up to 48.8 µM
# Description: Assay Provider: Elias S.J. Arner MD PhD.
# Department of Medical Biochemistry and Biophysics
# Karolinska Institutet, Solna, Stockholm, Sweden
# Selenoprotein glutathione peroxidases (GPX), like the ubiquitously expressed GPX1 and the ferroptosis modulator GPX4, enact their antioxidant activities by reducing hydroperoxides using glutathione. […] GPX1 and GPX4 inhibitors have thus shown promise as anti-cancer agents. Existing inhibitors are often promiscuous, or modulate GPX activity only indirectly, so novel direct inhibitors identified through screening against GPX1 and GPX4 could be valuable. Here, we developed optimized glutathione reductase (GR)-coupled GPX assays for the biochemical high-throughput screen (HTS) of almost 12,000 compounds with known mechanisms of action. Initial hits were triaged using a GR counter-screen, assessed for isoform specificity using a separate GPX2 assay, and were assessed for general selenocysteine-targeting activity using a thioredoxin reductase (TXNRD1) assay. With this suite of assays, we identified novel GPX1/GPX2- and GPX4-specific inhibitors and can here present a validated pipeline for future discovery research for selenoprotein-targeting agents.
# SEQUENCE No. (e.g., 1, 2, 3, etc.); […] (e.g., Cells, Incubation, Reagent, etc.); VALUE; DESCRIPTION.
# 1; Reagent 1; 3 uL; GPx1 enzyme or no enzyme control in 1536-well, black, solid Greiner assay plate.
# 2; Compound; 25 nL; Kalypsis pin tool (Wako USA) equipped with a 1536-well pin head.
# 3; Incubation; 30 min; room temperature.
# 4; Reagent 2; 1 uL; 10 nM GPX1, 1 mM GSH, 0.5 mM CHP, 0.5 mM NADPH, 100 nM GR, 0.01% BSA substrate
# 5; Detection; Fluorescence; ViewLux microplate reader, excitation 340 nm and emission 450 nm.
# 6; Incubation; 15 min; room temperature.
# 7; Detection; Fluorescence; ViewLux microplate reader, excitation 340 nm and emission 450 nm.
# NOTES (numbers refer to Sequence numbers above)
# 1. 3 uL of 16.66 nM GPX1 and 0.016% BSA in assay buffer (50 mM Tris-HCl, 2 mM EDTA (pH 7.5), 150 mM NaCl) was added to columns 3-48 of 1536-well assay plates using a BioRAPTR Flying Reagent Dispenser (Let's Go Robotics (LGR), Carlsbad, CA). A no-enzyme control (0.01% BSA in TES assay buffer) was added to columns 1-2.
# 2. 25 nL of test compounds and DMSO controls were added to each well with a pin tool (Kalypsys).
# 3. The assay plates were incubated for 30 minutes at room temperature.
# 4. 1 uL of master mix (500 nM glutathione reductase (GR), 5 mM reduced glutathione (GSH), 2.5 mM NADPH in assay buffer) was added. 1 uL of cumene hydroperoxide (CHP) ([2.5 mM] in 50% EtOH) was then added within 5 minutes to initiate the reaction. Final concentrations were: 10 nM GPX1, 1 mM GSH, 0.5 mM CHP, 0.5 mM NADPH, 100 nM GR, 0.01% BSA.
# 5. Initial fluorescence readout (t=0) at 340/450 nm was measured using a ViewLux multimodal detector (PerkinElmer, Waltham, MA).
# 7. Endpoint fluorescence readout (t=15) at 340/450 nm was measured 15 min after room temperature incubation.
# Potency means the concentration at half of the fitted maximal effect.
# Chain of Glutathione peroxidase 1 (Homo sapiens) (P07203 whole entry, looked up): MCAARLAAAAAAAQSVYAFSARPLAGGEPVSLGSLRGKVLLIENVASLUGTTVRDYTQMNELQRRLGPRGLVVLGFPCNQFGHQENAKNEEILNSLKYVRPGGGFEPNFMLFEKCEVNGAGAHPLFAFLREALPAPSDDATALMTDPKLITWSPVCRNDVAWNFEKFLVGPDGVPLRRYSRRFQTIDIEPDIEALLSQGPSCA
Compound,Potency,outcome
CCC(NC(=O)CC(NC(=O)C(CO)NC(=O)C(CC)NC(=O)c1ccc[nH]1)c1ccccc1)C(=O)O (stereo not given),inactive,
CC1(C)C(=O)N2c3ccccc3[C@]3(CC(n4cnc5ccccc5c4=O)C(=O)O3)[C@H]2N1O (stereo not given in full),inactive,
C=CCc1ccc(O[C@@H]2O[C@H](CO[C@@H]3O[C@H](CO)[C@@H](O)[C@H](O)[C@H]3O)[C@@H](O)[C@H](O)[C@H]2O)c(O)c1,inactive,
CCCCC(CC)COC(=O)CC(C(=O)OCC(CC)CCCC)S(=O)(=O)O (stereo not given),inactive,
CCCC1=CC2=C(CO1)C(=O)C(C)(OC(=O)c1c(C)cc(OC)cc1O)C(O)C2 (stereo not given),inactive,
COC(=O)C1=C(C#N)NC(C)=C(C(=O)OC(C)C)C1c1cccc([N+](=O)[O-])c1 (stereo not given),inactive,
CC(=O)Oc1c(C)cc(OCC(O)CNC(C)C)c(C)c1C (stereo not given),inactive,
C[C@@H]1O[C@@H](O[C@H]2[C@H](O[C@H]3CC[C@@]4(C)C(CC[C@]5(C)C4CC=C4[C@@H]6CC(C)(C)CC[C@]6(C(=O)O)CC[C@]45C)[C@]3(C)CO)OC[C@H](O)[C@@H]2O)[C@H](O)[C@H](O[C@@H]2OC[C@@H](O)[C@H](O)[C@H]2O)[C@H]1O (stereo not given in full),inactive,
CC(=O)O[C@H](C[C@@H](C)[C@H]1C(=O)[C@H](O)[C@@]2(C)[C@@H]3CCC4C(C)(C)[C@@H](O[C@@H]5OC[C@H](O)[C@H](O)[C@H]5O)CC[C@@]45C[C@@]35CC[C@]12C)[C@@H]1OC1(C)C (stereo not given in full),inactive,
C=CC1(C)CC2=CCC3C(C)(C(=O)O)CCCC3(C)C2CC1OC(C)=O (stereo not given),inactive,
CC1(C)CCCC2(C)C(CO)C3CCC2C31 (stereo not given),inactive,
NS(=O)(=O)NCCNc1nonc1C(=Nc1ccc(F)c(Br)c1)NO,inactive,
O=c1ccn(C2OC(CO)C(O)C2O)c(=O)[nH]1 (stereo not given),inactive,
CC(=O)OC1C=C(C(=O)O)C2(CO)CCC(C)C(C)(CCc3ccoc3)C2C1 (stereo not given),inactive,
CC(C)(C)c1cc(CN2CCN(CC(O)c3ccc(Cl)cc3)CC2)cc(C(C)(C)C)c1O (stereo not given),inactive,
CC1(C)O[C@@H]2C[C@H]3[C@@H]4CCC5=CC(=O)C=C[C@]5(C)[C@H]4[C@@H](O)C[C@]3(C)[C@]2(C(=O)CO)O1,inactive,
CC(CCC1(O)OC2CC3C4CCC5CC(O[C@@H]6O[C@H](CO)[C@@H](O)[C@H](O)[C@H]6O[C@@H]6OC[C@@H](O)[C@H](O)[C@H]6O)C(O)CC5(C)C4CCC3(C)C2C1C)CO[C@@H]1O[C@H](CO)[C@@H](O)[C@H](O)[C@H]1O (stereo not given in full),inactive,
CC1CCC2C(C(=O)O)=CC3CC(C)(C)CC132 (stereo not given),inactive,
OCC1=CC[C@@H]2C=CO[C@@H](O[C@@H]3O[C@H](CO)[C@@H](O)[C@H](O)[C@H]3O)[C@H]12,inactive,
NCCCC[C@H](NC(=O)[C@@H]1Cc2ccccc2CN1C(=O)CCC(=O)c1ccccc1)C(=O)NCC(c1ccccc1)c1ccccc1,inactive,

Compound,Potency,outcome
Cc1nn(C)c(COc2ccc(N3CCN(S(=O)(=O)N(C)C)CC3)cc2)c1-c1cccc2c(CCCOc3cccc4ccccc34)c(C(=O)O)n(CCN3CCOCC3)c12,inactive,
CCN[C@@H]1C[C@H](N)[C@@H](O[C@H]2OC(CN)=CC[C@H]2N)[C@H](O)[C@H]1O[C@H]1OC[C@](C)(O)[C@H](NC)[C@H]1O,inactive,
Cc1ccc(C(=O)Nc2ccc(Oc3cc4cnn(C)c4cc3-c3cn[nH]c3)c(F)c2)c(=O)n1-c1ccc(F)cc1,inactive,
C[C@@H]1O[C@@H](O[C@H]2[C@H](O[C@H]3CO[C@@H](O[C@H]4CC[C@@]5(C)C(CC[C@]6(C)C5CC[C@]57OC[C@@]8(CC[C@](C)(CO)CC85)[C@H](O)C[C@]76C)C4(C)C)[C@H](O[C@@H]4O[C@H](CO)[C@@H](O)[C@H](O)[C@H]4O)[C@H]3O)O[C@H](CO)[C@@H](O)[C@@H]2O)[C@H](O)[C@H](O)[C@H]1O (stereo not given in full),inactive,
CCC(C)C(N)C1=NC(C(=O)N[C@@H](CC(C)C)C(=O)N[C@H](CCC(=O)O)C(=O)N[C@H](C(=O)N[C@H]2CCCCNC(=O)[C@H](CC(N)=O)NC(=O)[C@@H](CC(=O)O)NC(=O)[C@H](Cc3cnc[nH]3)NC(=O)[C@@H](Cc3ccccc3)NC(=O)[C@H]([C@@H](C)CC)NC(=O)[C@@H](CCCN)NC2=O)[C@@H](C)CC)CS1 (stereo not given in full) (X1-L[dE]IK[dOrn]I[dF]H[dD]N; lactam 4-C),inactive,
CC1CCC2C(C)(C)C(O)CCC2(C)C12Cc1c(O)cc3c(c1O2)C(N)=NC3 (stereo not given),inactive,
OC[C@H]1O[C@@H](n2cnc3c2NC=NC[C@H]3O)C[C@@H]1O,inactive,
Nc1c(Br)cc(Br)cc1CNC1CCC(O)CC1 (stereo not given),inactive,
CC1(CO)CC[C@]2(C(=O)O[C@@H]3O[C@H](CO)[C@@H](O)[C@H](O)[C@H]3O)CC[C@]3(C)C(=CCC4[C@@]5(C)CC[C@H](O[C@@H]6O[C@H](C(=O)O)[C@@H](O)[C@H](O)[C@H]6O)C(C)(C)C5CC[C@]43C)C2C1 (stereo not given in full),inactive,
CC(=O)N1CCN(NC(=O)c2ccc(F)cc2)CC1,inactive,
O=C(/C=C/c1ccc(O)cc1)OC[C@H]1O[C@@H](OC(=O)/C=C/c2ccccc2)[C@H](O)[C@@H](O)[C@@H]1O,inactive,
C=C1C[C@]23C[C@H]1CC[C@H]2[C@]1(C)CCC[C@@]2(CO)C(=O)O[C@H]([C@H]21)[C@@H]3O,inactive,
CC(=O)c1c(C)cc(O[C@@H]2O[C@H](CO)[C@@H](O)[C@H](O)[C@H]2O)cc1O,inactive,
O=C(O)c1cc(O)c2c(c1)[O][Bi][O]2,,inactive [at 0.4 µM]
NCc1c[nH]c(=S)n1C1CCc2c(F)cc(F)cc2C1 (stereo not given),22.7 µM (active),
CCOC(=O)Nc1nc2ccccc2[nH]1,inactive,
CC(=O)OC1C(O)CC(O[C@@H]2O[C@H](CO)[C@@H](O)[C@H](O)[C@H]2O)C2CCC3C(=O)OC(c4ccoc4)CC3(C)C21 (stereo not given in full),inactive,
C[C@@H]1O[C@@H](O[C@H]2[C@H](O[C@H]3CC[C@@]4(C)C(CC[C@]5(C)C4CC=C4C6CC(C)(C)CC[C@]6(C(=O)O[C@@H]6O[C@H](CO[C@@H]7O[C@H](CO)[C@@H](O[C@@H]8O[C@@H](C)[C@H](O)[C@@H](O)[C@H]8O)[C@H](O)[C@H]7O)[C@@H](O)[C@H](O)[C@H]6O)CC[C@]45C)[C@]3(C)CO)OC[C@H](O)[C@@H]2O)[C@H](O)[C@H](O)[C@H]1O (stereo not given in full),,inactive [at 9.52 µM]
COC(=O)[C@@]1(C)CC[C@]2(C(=O)O[C@@H]3O[C@H](CO)[C@@H](O)[C@H](O)[C@H]3O)CC[C@]3(C)C(=CCC4[C@@]5(C)CC[C@H](O[C@@H]6O[C@H](C(=O)O)[C@@H](O)[C@H](O)[C@H]6O)C(C)(C)C5CC[C@]43C)[C@@H]2C1 (stereo not given in full),inactive,
CC12CC34C=CC(=O)C(C)(CCC(=O)O)C3C(CC1C4)O2 (stereo not given),inactive,
